In PubChem BioAssay AID504554 (Johns Hopkins Ion Channel Center, 2011):
Calls of active or inactive are those of the source.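 How the source made its calls: active means peak TRPC4 channel inhibition over 30% at some tested dose, plus a fitted dose response curve; inactive means no inhibition at any dose, or no curve fitted.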

What follows are compounds tested against Short transient receptor potential channel 4 (Mus musculus) (UniProt Q9QUQ5) (assay: mouse TRPC4 blockers in HEK293 cells – cell-based, HEK293 TRPC4/mu-opioid, concentration-response, selectivity assay for TRPC6 selective inhibitor project, SAR follow-up (AID 504554)). Conditions: DAMGO-evoked Fluo-4 calcium ratio; series mostly up to 6.67 µM; fluorescence ratio, lower = inhibition: at the top concentration.
Sequence of Short transient receptor potential channel 4 (Mus musculus) (Q9QUQ5 whole entry, looked up): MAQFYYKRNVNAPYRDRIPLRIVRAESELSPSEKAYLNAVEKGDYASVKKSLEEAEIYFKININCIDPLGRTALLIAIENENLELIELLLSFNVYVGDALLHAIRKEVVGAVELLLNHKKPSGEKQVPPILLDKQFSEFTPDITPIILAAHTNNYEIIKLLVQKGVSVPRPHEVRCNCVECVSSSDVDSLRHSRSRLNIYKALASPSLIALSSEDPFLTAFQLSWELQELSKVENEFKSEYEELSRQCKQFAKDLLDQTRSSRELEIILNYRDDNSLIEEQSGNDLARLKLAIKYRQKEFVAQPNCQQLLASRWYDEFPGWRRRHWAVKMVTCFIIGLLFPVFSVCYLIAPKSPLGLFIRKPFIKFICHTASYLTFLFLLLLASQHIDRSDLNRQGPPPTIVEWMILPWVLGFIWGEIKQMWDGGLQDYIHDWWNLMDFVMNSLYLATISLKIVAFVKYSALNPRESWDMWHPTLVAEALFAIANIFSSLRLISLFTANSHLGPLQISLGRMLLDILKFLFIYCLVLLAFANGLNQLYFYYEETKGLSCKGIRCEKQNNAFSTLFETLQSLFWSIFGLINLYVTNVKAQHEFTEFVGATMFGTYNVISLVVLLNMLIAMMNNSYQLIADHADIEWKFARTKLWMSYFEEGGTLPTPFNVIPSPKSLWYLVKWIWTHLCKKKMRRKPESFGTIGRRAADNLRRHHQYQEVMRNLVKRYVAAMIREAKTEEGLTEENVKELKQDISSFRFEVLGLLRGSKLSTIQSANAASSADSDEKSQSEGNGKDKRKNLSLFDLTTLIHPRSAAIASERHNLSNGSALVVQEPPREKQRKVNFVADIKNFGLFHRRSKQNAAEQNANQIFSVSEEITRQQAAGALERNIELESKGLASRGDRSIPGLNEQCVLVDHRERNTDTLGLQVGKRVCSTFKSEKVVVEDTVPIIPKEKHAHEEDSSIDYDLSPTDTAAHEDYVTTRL

Structure (SMILES)	fluorescence ratio, lower = inhibition	outcome
CC(C)(C)n1cnc2cc(NCc3ccccc3O)ccc21	50.7 (inactive)	–
COc1ccc(CNc2ccc3c(c2)ncn3C(C)(C)C)cc1	51.1 (inactive)	–
COc1ccc(CNc2ccc3c(c2)ncn3-c2ccccc2)cc1	47 (inactive)	–
Cc1ccc(CNc2ccc3c(c2)ncn3C(C)(C)C)cc1	41.2 (inactive)	–
CC(=O)Nc1ccc2c(c1)ncn2C(C)(C)C	52.3 (inactive)	–
CCc1ccc(CNc2ccc3c(c2)ncn3C(C)(C)C)cc1	40.6 (inactive)	–
CN(C)c1ccc(CNc2ccc3c(c2)ncn3C(C)(C)C)cc1	–	inactive
COc1ccc(OC)c(CNc2ccc3c(c2)ncn3C(C)(C)C)c1	42.2 (inactive)	–
CCN(CC)c1ccc(CNc2ccc3c(c2)ncn3C(C)(C)C)cc1	53.8 (inactive)	–
CC(C)c1ccc(CNc2ccc3c(c2)ncn3C(C)(C)C)cc1	38.7 (inactive)	–
CCC(=O)Nc1ccc2c(c1)ncn2C(C)(C)C	54.4 (inactive)	–
CC(C)(C)n1cnc2cc(NCc3ccc(Cl)cc3Cl)ccc21	39.5 (inactive)	–
CC(C)(C)n1cnc2cc(NCc3ccc(Br)cc3)ccc21	49.4 (inactive)	–
CCOc1ccc(CNc2ccc3c(c2)ncn3-c2ccccc2)cc1	52.6 (inactive)	–
CCOc1ccc(CNc2ccc3c(c2)ncn3C)cc1	54.2 (inactive)	–
CC(C)(C)n1cnc2cc(NCc3cccc(Br)c3)ccc21	47.9 (inactive)	–

Structure (SMILES)	fluorescence ratio, lower = inhibition	outcome
CC(C)(C)n1cnc2cc(NC(=O)c3cccs3)ccc21	55.2 (inactive)	–
COc1ccc(CNc2ccc3c(c2)ncn3C(C)(C)C)cc1OC	50 (inactive)	–
CC(C)(C)n1cnc2cc(NCc3cccc4ccccc34)ccc21	38.9 (inactive)	–
CC(C)(C)n1cnc2cc(NCc3ccco3)ccc21	57.3 (inactive)	–
CCOc1ccccc1CNc1ccc2c(c1)ncn2C(C)(C)C	40.9 (inactive)	–
COc1ccccc1CNc1ccc2c(c1)ncn2C(C)(C)C	44.4 (inactive)	–
CC(C)(C)n1cnc2cc(NC(=O)c3ccccc3)ccc21	48.3 (inactive)	–
COc1ccc(CNc2ccc3c(c2)ncn3C(C)(C)C)c(OC)c1	52.9 (inactive)	–
CCOc1ccc(CNc2ccc3c(c2)ncn3C(C)(C)C)cc1	44.9 (inactive)	–
COc1cccc(CNc2ccc3c(c2)ncn3C)c1OC	53.2 (inactive)	–
CC(C)(C)n1cnc2cc(NCc3ccccc3Cl)ccc21	38.5 (inactive)	–
CC(C)(C)n1cnc2cc(NC(=O)c3ccc(Cl)cc3)ccc21	50.5 (inactive)	–
CCCC(=O)Nc1ccc2c(c1)ncn2C(C)(C)C	55.1 (inactive)	–
COc1cc(C(=O)Nc2ccc3c(c2)ncn3C(C)(C)C)cc(OC)c1OC	58.2 (inactive)	–
COc1cccc(CNc2ccc3c(c2)ncn3C(C)(C)C)c1OC	–	inactive
CC(C)(C)n1cnc2cc(NCc3cccs3)ccc21	49 (inactive)	–
